Compound activity: PubChem, National Center for Advancing Translational Sciences (NCATS)
Pf Dd2 growth: inhibitors of Plasmodium falciparum Dd2 growth; P. falciparum Dd2 growth, SYBR Green, 72 h; 4.3% of 120,000 active; AID 1347417; Potency, µM (highest dose often 28.9 µM), inactives show top-dose activity, negative = inhibition, usual class: inhibitors; active = well fitted inhibition curve with a large enough effect;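 note: plate controls were DMSO vehicle for no effect and reference drug for full effect; nearly all actives have a fitted effect of over 65% in size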
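Readout: SYBR Green fluorescence, 485 nm excitation, 535 nm emission, after ~16 h lysis at 37C. Before that, Dd2-infected red cells (2.5% hematocrit) grew 72 h with compound, 29 uM top final concentration.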
An asterisk follows results filed as active; i = inactive; ! = not confirmed by another sample; [ ] = dose if it differs, or a comment. This excerpt belongs to a sample that is enriched for hits. Potency is the fitted concentration of half-maximal effect.

SMILES	Pf Dd2 growth
COCCc1noc([C@@H]2CN(Cc3cccc(OC)n3)C[C@H]2CO)n1	-20.9%
CN(C)C(=O)c1ccc(-c2ncc3c(n2)OCCN(Cc2ccccc2)C3=O)cc1	2.24µM*
CCN(CC)[C@H]1C[C@@H](Cc2cc(CCO)on2)C1(C)C	28.5%[44.1 µM]
Cn1c(=O)c2c(-c3ccc(Cl)cc3)n(Cc3ccc(Cl)cc3)cc2n(C)c1=O	11.2µM*
N#Cc1ccc(C(=O)N2CCC(n3cc(-c4nc(-c5ccccc5)no4)nn3)C2)cc1 (stereo not drawn)	i
COc1ccc(-c2nc(C3CC3)nc3c2CCN(Cc2cncs2)CC3)cc1	10µM*
CN1CCN(C(=O)[C@@H]2CCC[C@@H](NC3CCOCC3)CN(C)C(=O)C2)CC1	34.6%[44.1 µM]
C=CCNC(=O)N[C@H]1CCN(C(=O)CSC)[C@@H]1C(=O)N[C@H](Cc1ccccc1)C(N)=O	12.3%
Cc1cc(N2CCCCC2)nc2ccc(NC(=O)/C=C/c3ccc(OC(C)C)cc3)cc12	10µM*
CCN1C(=O)CCN(S(C)(=O)=O)CC12CCOCC2	0.6%
O=C(c1cccc(Cl)c1)N1CCC(c2nn(-c3ccccc3)c(=O)[nH]2)CC1	i
O=C(c1ccoc1)N1CCC(Oc2ccccc2)C1 (stereo not drawn)	-16.7%
Cc1cccc2cc(C(=O)N3CCCC(Nc4ccc(F)cc4)C3)oc12 (stereo not drawn)	-11.8%
Fc1cccc(-c2cnc([C@@H]3COCCN3Cc3cnc[nH]3)[nH]2)c1	-20.3%[44.1 µM]
COC(=O)[C@H](NC(=O)[C@@H]1C[C@H](NC(=O)Nc2ccc(OC)cc2)CN1C(=O)C=C(C)C)C(C)C	-15.9%
CCNC(=O)[C@@H]1CCCN1C1(C(=O)NC)CCC1	6.2%[44.1 µM]
COc1cc(C(=O)NC2CCN(c3cc(-c4ccc(F)cc4)[nH]n3)CC2)cc(OC)c1OC	-7.5%
Cc1n[nH]c(C)c1-c1nc2c([nH]1)CNCC2	-3.3%
CCSCCNc1nc(COC)nc2c1cnn2C	25.4%
O=C(O)C1CC2(CCN(C(=O)NCCc3ccccc3)CC2)CN1 (stereo not drawn)	-9.8%
Cc1ccc(-c2cn3c(n2)CO[C@@H](CNCc2ccc(Cl)cc2)C3)cc1	i
Cc1cc(C)n(CC(=O)NCC(=O)N2CCCCCCNC(=O)CC2c2ccccc2)n1 (stereo not drawn)	-2.2%
Cc1ncoc1C(=O)N1CCC(N2CC(OCC3CC3)C23CCOCC3)CC1 (stereo not drawn)	-7.0%
COc1ccccc1N1CCN(C(=O)CSc2n[nH]c(-c3ccccc3)n2)CC1	-2.3%
COc1ccc(C(=O)NCC(c2ccc(N(C)C)cc2)N2CCOCC2)cc1 (stereo not drawn)	46.1%
SMILES	Pf Dd2 growth
CCN(CC)C(=O)[C@@H](C)C1CC[C@@]2(C)CC[C@H](NC(=O)c3ccc(OC)cc3)[C@@H](C)[C@@H]2[C@H]1O (stereo partly drawn)	-7.0%
CC1(C)[C@H](Cc2cc(COc3ccccc3)on2)C[C@@H]1NC(=O)Nc1ccccc1	10µM*
O=C(NC1CCCCC1)C1CN(C(=O)c2ccccc2Br)CC12CCOCC2 (stereo not drawn)	-2.9%
Cn1cccc1CN1CCC2(CC1)CN[S+](=O)([O-])c1cccnc1O2	-11.8%
N#Cc1ccc(C(=O)Nc2ccc([C@@H](O)[C@H]3COCC(=O)N3Cc3ccc(F)cc3)cc2)cc1	10µM*
COCC(=O)N[C@H]1C[C@H]2C(=O)Nc3ccc(/C=C/c4ccccc4)cc3C(=O)N2C1	-11.5%[44.1 µM]
O=C(c1ccncc1)N1CCCN(Cc2cccnc2)c2ccccc21	i
COc1ccc(C(=O)N2C[C@@H](Oc3ccccc3)C[C@H]2C(=O)N2CCOCC2)cc1	-10.4%
c1ccc(CN2CCC(N3CC(OCC4CC4)C34CCOCC4)CC2)cc1 (stereo not drawn)	5.62µM*
O=C(Cn1c(=O)n(CC2CCC(C(=O)NCCc3ccccc3)CC2)c(=O)c2ccccc21)Nc1cccc(F)c1 (stereo not drawn)	-1.9%
CN(C)[C@@H]1CN(C(=O)c2cccc(C#N)c2)C[C@H]1CO	9.2%
O=C(c1ccc2c(c1)OCO2)N1CCN2C(=O)NC[C@H]2C1	17.9%[44.1 µM]
CCOC(=O)N1CCc2c(sc3c2c(=O)n(-c2ccc(Cl)cc2)c(=O)n3Cc2cccc(OC)c2)C1	-21.3%
Cc1nc2c(C(=O)NCCc3ccccc3)c[nH]n2c(=O)c1Cc1ccc(F)cc1Cl	17.6%
COCC(=O)NC[C@H]1O[C@H](Cc2cc(-c3ccc(OC)cc3)on2)CC[C@@H]1O	i
CC(C)(C)c1ccnc(N[C@H]2CO[C@H]3[C@@H]2OC[C@@H]3NC(=O)CCCC(=O)O)n1	-11.0%[44.1 µM]
CCOc1ccc(C(=O)NC2CCCN(c3cc(-c4ccc(OC)cc4)[nH]n3)C2)cc1 (stereo not drawn)	i
Cc1nc2c(C(=O)NCCc3ccc(Cl)cc3)c[nH]n2c(=O)c1Cc1ccccc1F	29.6%
O=C(c1ccc2c(Cl)c3c(nc2c1)CCCC3)N1CCN(c2ccccc2F)CC1	24.4%
CC(C)NC(=O)N[C@H]1C[C@H]2C(=O)NC[C@@H](CCC(=O)N3CCOCC3)N2C1	-0.1%[44.1 µM]
CCc1ccc(CN(Cc2ccco2)c2cnc(S(C)(=O)=O)nc2C(=O)Nc2cccc(C)c2)cc1	11.2µM*
COc1ccc(-c2nn(-c3ccccc3C)cc2CN2CCCN(C)CC2)cc1F	7.94µM*
C[S+](=O)([O-])c1ccc(-c2nc(C(=O)N3CCOCC3)n3ccccc23)cc1	18.4%
O=c1cc(CN2CCCCC2c2ccccn2)[nH]c2ccc(F)cc12 (stereo not drawn)	-9.8%
COCc1noc([C@@H]2CC(F)(F)CN2C(=O)c2cnc(C)cn2)n1	-3.9%
SMILES	Pf Dd2 growth
COc1cccc(CN2CCC3(CC2)C(=O)NCN3Cc2ccc(Cl)cc2)c1	-16.9%
COc1ccc(CNC(=O)Cn2c(-c3ccc(Cl)cc3)nc(C)c(CCO)c2=O)cc1	-24.0%
Cc1noc(C)c1-c1cnc2[nH]cc(CC(=O)NCc3cccnc3)c2c1	-11.2%[44.1 µM]
CN1C(=O)C2(CCN(S(=O)(=O)c3ccccc3)C2)c2ccccc21 (stereo not drawn)	-21.1%[44.1 µM]
CCOC(=O)c1cnn(-c2ccc(OC)cc2)c1C1CCN(C(=O)OC(C)(C)C)CC1	7.94µM*
COC(=O)CNC(=O)C1=NOC2CN(C(=O)c3ccn(C)n3)CC12 (stereo not drawn)	17.5%
COCC(=O)N1CC(C(=O)NCc2ccncc2)C2(CCOCC2)C1 (stereo not drawn)	17.4%
O=C1NC2(CCN(C(=O)c3ccccc3F)CC2)Oc2ccccc21	i
Cc1cccc(CC(=O)N2CCCCC2c2n[nH]c(C)n2)c1 (stereo not drawn)	2.5%
CCOc1ncccc1C(=O)NC1CC(c2nnc(CN(C)C)n2C)C1 (stereo not drawn)	-0.1%
CC(C)SCC(=O)N1CCCC(N2CCN(c3ccc(F)cc3)CC2)C1 (stereo not drawn)	-15.9%
Cc1cc(Nc2ccc(F)cc2F)nc(-n2nc(C)cc2C)n1	-22.9%
O=C(c1cc(C2CC2)[nH]n1)N1C[C@@H](CO)[C@H](c2ccccn2)C1	i
CC(=O)Nc1ccc(CN2CCC3(CC2)CC(c2cccc(C(F)(F)F)c2)=NO3)cc1	10µM*
O=C(NCc1ccccc1)C1CCN(c2ncnc3c2nc2n3CCCCC2)CC1	22.1%
Cc1cc(S(=O)(=O)N2CCCC(Cn3cnc4cccnc43)C2)ccc1F (stereo not drawn)	i
CN(C)c1cccc(-c2cnc3[nH]cc(CC(=O)NCc4cccnc4)c3c2)c1	8.91µM*
Cc1ccc(CNC(=O)N2CCC3(CC2)C(C(=O)O)CC(=O)N3C)cc1 (stereo not drawn)	-10.2%
O=C(O)CCC(=O)N1CC[C@H](c2nnc(-c3cccnc3)o2)C1	11.5%[44.1 µM]
